Source: PubChem BioAssay (Tox21)
Several values for one entry are separate records, joined by “and”; a condition that tells them apart may be missing. Equal entries are not always repeated. Results filed as inconclusive are left out. More than one record can exist for a structure, and the calls need not agree. Activity calls are given as the source filed them. Unless noted, the call rests on the fitted dose curve; in most records, active means well fitted curve in the direction sought with a large enough effect in the repeat runs; inconclusive means weak or mixed curves; inactive means no such curve, though single readings can be large; an effect the other way counts as inactive or inconclusive.

Assays:
[1] = qHTS assay to identify small molecule antagonists of the constitutive androstane receptor (CAR) signaling pathway - cell viability counter screen (AID 1224837); further: nearly all actives have a fitted effect of over 45% in size; further: potency means the concentration at half of the fitted maximal effect
In short: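 In quantitative HTS format, compounds at 15 concentrations were applied to HepG2 cells double-transfected with hCAR and CYP2B6-2.2kb under 50 nM CITCO stimulation; live-cell protease activity was read after 23 hr via CellTiter-Fluor.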

[2] = qHTS assay to identify small molecule agonists of the hypoxia (HIF-1) signaling pathway - cell viability counter screen (AID 1224844; calls by dose curve; further: nearly all actives have a fitted effect of over 50% in size; further: potency means the concentration at half of the fitted maximal effect)
In short: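 Same wells as the HIF-1 reporter screen; ME-180 cells carrying HRE-bla, 17 hr treatment at 37C; CellTiter-Glo luminescence read after 30 min at room temperature.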

[3] = qHTS assay to identify small molecule agonists of H2AX - cell viability counter screen (AID 1224847; calls by dose curve; further: nearly all actives have a fitted effect of over 30% in size; further: potency means the concentration at half of the fitted maximal effect)
In short: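 Counter-screen for viability: CellTiter-Glo ATP luminescence read after 3 h compound treatment (15-point titration, 0.76% DMSO final) of CHO-K1 cells at 37C, with 30 min room-temperature reagent incubation.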

[4] = qHTS RealTime-Glo MT Cell Viability Assay in HepG2 cells - 24 hour (AID 1224867); further: nearly all actives have a fitted effect of over 50% in size; further: potency means the concentration at half of the fitted maximal effect
In short: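 HepG2 cells (600/well) were dispensed with RealTime-Glo reagents, incubated 5 h at 37 °C, then treated with compounds in DMSO for up to 40 h. Nonlytic NanoLuc luminescence reflecting viable cells was read at each stated time point.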

[5] = qHTS RealTime-Glo MT Cell Viability Assay in HEK293 cells - 32 hour (AID 1224868); further: nearly all actives have a fitted effect of over 50% in size; further: potency means the concentration at half of the fitted maximal effect
In short: (§1)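 HEK293 cells seeded with NanoLuc/prosubstrate reagent, rested 5 h at 37 C, then dosed and kept at 37 C up to 40 h. Nonlytic real-time luminescence from viable cells read at 0, 8, 16, 24, 32 and 40 h.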

[6] = A CellTox Green Cytotoxicity Assay to monitor cytotoxicity in HEK293 cells - 0 hour (AID 1224869); further: nearly all actives have a fitted effect of over 50% in size
In short: (§2)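 Homogeneous no-lysis format: HEK293 cell suspension mixed with CellTox Green reagent, seeded, incubated 5 h at 37 C/5% CO2, then dosed by pintool with compound in DMSO.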

[7] = qHTS RealTime-Glo MT Cell Viability Assay in HepG2 cells - 40 hour (AID 1224870); further: nearly all actives have a fitted effect of over 50% in size; further: potency means the concentration at half of the fitted maximal effect
In short: (§3)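 Real-time viability: cells seeded at 600 per well together with NanoLuc and cell-permeant prosubstrate, compounds added after 5 h incubation. Luminescence tracked at 0, 8, 16, 24, 32 and 40 h of exposure.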

[8] = A CellTox Green Cytotoxicity Assay to monitor cytotoxicity in HEK293 cells - 40 hour (AID 1224871); further: nearly all actives have a fitted effect of over 45% in size; further: potency means the concentration at half of the fitted maximal effect
In short: as §2

[9] = qHTS RealTime-Glo MT Cell Viability Assay in HepG2 cells - 8 hour (AID 1224873); further: nearly all actives have a fitted effect of over 55% in size
In short: as §3

[10] = qHTS assay to identify small molecule antagonists of the estrogen related receptor signaling pathway with the pleiotropic PPARgamma coactivator (PGC) from Tox21 10K library (AID 1224841; call rule not given here)
In short: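 In the PGC/ERR line, DMSO solutions of test chemicals are pin-delivered to 2,000 cells/well six hours after dispensing. Following eighteen hours' incubation, One-Glo reagent is added and luminescence recorded.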

[11] = qHTS assay to identify small molecule antagonists of the estrogen related receptor (ERR) signaling pathway from Tox21 library (AID 1224848); further: nearly all actives have a fitted effect of over 50% in size; further: potency means the concentration at half of the fitted maximal effect
In short: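 ERR cell line, 2,000 cells/well. 6 h settle, then compound (DMSO) added; 18 h at 37 C; ONE-Glo luminescence after 30 min RT.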

[12] = biological target: Thyrotropin receptor (Homo sapiens) (UniProt P16473); experiment: qHTS assay to identify small molecule agonists of the thyroid stimulating hormone receptor (TSHR) signaling pathway (AID 1224843; calls by dose curve; further: nearly all actives have a fitted effect of over 45% in size)
In short: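 A cell-based cAMP HTRF format was run in TSHR-transfected HEK293 cells, 800 per well. Treatment: 30 min, room temperature. Detection: 1 h with labelled cAMP and anti-cAMP cryptate. Concentration-response over 15 points, three replicates.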

[13] = qHTS assay to identify small molecule agonists of H2AX (AID 1224845; active means well fitted activation curve with a large enough effect in the signal ratio in the repeat runs, not every such curve was filed as active; the % refers to the signal ratio; further: potency means the concentration at half of the fitted maximal effect)
In short: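 Phospho-H2AX Ser139 measured by HTRF (ex 320 nm; em 665 and 620 nm) after 24 hr antibody incubation. Compounds, 15 concentrations, 0.76% DMSO, were applied to CHO-K1 cells for 3hr at 37C before lysis.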

[14] = qHTS assay to identify small molecule agonists of the hypoxia (HIF-1) signaling pathway (AID 1224846; active means well fitted activation curve with a large enough effect in the signal ratio in the repeat runs, not every such curve was filed as active; the % refers to the signal ratio)
In short: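 In ME-180 cells bearing an HRE-bla construct, 17 h treatment with DMSO-dissolved compounds at 37C was followed by CCF4-AM loading to quantify reporter induction.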

[15] = qHTS RealTime-Glo MT Cell Viability Assay in HEK293 cells - 16 hour (AID 1224872)
In short: as §1

[16] = qHTS assay to identify small molecule antagonists of the estrogen related receptor signaling pathway with the pleiotropic PPARgamma coactivator (PGC) from Tox21 10K library - cell viability counter screen (AID 1224840; active means well fitted cell-killing curve with a large enough effect in the repeat runs, not every such curve was filed as active; further: nearly all actives have a fitted effect of over 40% in size)
In short: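 Viability counter screen, PGC/ERR cells: 17.5 h compound exposure at 37 C, CellTiter-Fluor fluorescence endpoint.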

[17] = qHTS assay to identify small molecule agonists of the estrogen related receptor signaling pathway with the pleiotropic PPARgamma coactivator (PGC) from Tox21 10K library (AID 1224842); further: nearly all actives have a fitted effect of over 15% in size; further: potency means the concentration at half of the fitted maximal effect
In short: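 Luminescence from One-Glo (30 min, room temperature) measured after PGC/ERR cells had 18 h at 37 C with pinned compound (23 nL in DMSO). Cells had been seeded at 2,000 per well and pre-incubated 6 h.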

[18] = qHTS assay to identify small molecule agonists of the estrogen related receptor (ERR) signaling pathway from Tox21 library (AID 1224849; calls by dose curve; further: nearly all actives have a fitted effect of over 15% in size); conditions: ERR reporter cell line, ONE-Glo luciferase, 18 h; at 92.4 µM (top of the series) unless noted
In short: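 Reporter cells (ERR, NTP source) treated with Tox21 10K compounds 18 h, 37 C. Readout: ONE-Glo luminescence, 30 min RT.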

[19] = biological target: Nuclear receptor subfamily 1 group I member 3 (Homo sapiens) (UniProt Q14994); experiment: qHTS assay to identify small molecule antagonists of the constitutive androstane receptor (CAR) signaling pathway (AID 1224838); further: nearly all actives have a fitted effect of over 40% in size
In short: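 CITCO-stimulated (50 nM final) HepG2 cells stably transfected with hCAR and CYP2B6-2.2kb luciferase were exposed to compounds at 15 concentrations for 24 h at 37 C/5% CO2. A luciferase reagent was added and luminescence recorded after 30 min.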

[20] = biological target: Nuclear receptor subfamily 1 group I member 3 (Homo sapiens) (UniProt Q14994); experiment: qHTS assay to identify small molecule agonists of the constitutive androstane receptor (CAR) signaling pathway (AID 1224839); further: nearly all actives have a fitted effect of over 15% in size; further: potency means the concentration at half of the fitted maximal effect;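 on activation: HepG2 cells stably carrying human CAR and a CYP2B6 luciferase reporter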
In short: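 Luminescent ONE-Glo read-out after 24 hr, 37 C exposure of double-stable HepG2-CYP2B6-hCAR reporter cells to a 15-point compound series, in the presence of 0.75 uM PK11195 (final).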
On the % scale 0 is the no-effect control and ±100 the full control effect.

Sequence of Nuclear receptor subfamily 1 group I member 3 (Homo sapiens) (Q14994 whole entry, looked up): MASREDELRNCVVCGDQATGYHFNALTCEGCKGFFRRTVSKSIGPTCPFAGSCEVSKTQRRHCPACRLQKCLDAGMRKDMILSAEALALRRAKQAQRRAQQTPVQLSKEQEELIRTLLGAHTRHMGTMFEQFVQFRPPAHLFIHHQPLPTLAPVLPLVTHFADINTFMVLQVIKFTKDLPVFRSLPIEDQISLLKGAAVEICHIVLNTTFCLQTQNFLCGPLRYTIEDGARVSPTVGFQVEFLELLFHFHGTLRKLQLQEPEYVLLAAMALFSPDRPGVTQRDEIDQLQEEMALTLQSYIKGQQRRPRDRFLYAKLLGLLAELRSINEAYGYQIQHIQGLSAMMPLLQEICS
Sequence of Thyrotropin receptor (Homo sapiens) (P16473 whole entry, looked up): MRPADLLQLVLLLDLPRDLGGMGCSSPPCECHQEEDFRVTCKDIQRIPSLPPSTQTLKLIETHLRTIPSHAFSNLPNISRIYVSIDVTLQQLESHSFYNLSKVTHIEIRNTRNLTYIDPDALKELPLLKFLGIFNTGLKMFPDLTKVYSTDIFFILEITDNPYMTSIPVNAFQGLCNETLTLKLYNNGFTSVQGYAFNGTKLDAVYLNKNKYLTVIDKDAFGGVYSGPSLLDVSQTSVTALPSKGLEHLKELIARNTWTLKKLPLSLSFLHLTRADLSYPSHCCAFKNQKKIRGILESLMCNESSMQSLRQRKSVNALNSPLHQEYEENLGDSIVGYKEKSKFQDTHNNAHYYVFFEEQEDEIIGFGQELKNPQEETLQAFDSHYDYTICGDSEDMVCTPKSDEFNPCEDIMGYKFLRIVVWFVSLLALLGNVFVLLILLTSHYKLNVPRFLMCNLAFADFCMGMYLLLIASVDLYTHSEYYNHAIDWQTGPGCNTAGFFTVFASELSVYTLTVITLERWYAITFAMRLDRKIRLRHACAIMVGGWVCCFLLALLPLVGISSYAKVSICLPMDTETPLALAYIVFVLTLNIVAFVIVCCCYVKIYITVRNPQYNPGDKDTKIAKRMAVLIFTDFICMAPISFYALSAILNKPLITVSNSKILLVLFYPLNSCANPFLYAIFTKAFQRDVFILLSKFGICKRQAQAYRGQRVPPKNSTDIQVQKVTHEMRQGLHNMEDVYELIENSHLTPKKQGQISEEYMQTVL

CN(C)CCCN1c2ccccc2CCc2ccccc21
inactive: Potency [1] | Potency [3] | Potency [4] | Potency [5] | Potency [6] | Potency [7] | Potency [9]
active: Potency [2] 38.9 µM
43.6 µM (active) and inactive: Potency [8]

O=C1c2c(O)ccc(O)c2C(=O)c2c(NCCNCCO)ccc(NCCNCCO)c21
inactive: Potency [10] | Potency [8] | Potency [9]
active: Potency [1] 4.22 µM | Potency [11] 750 nM | Potency [4] 9.52 µM | Potency [5] 0.0239 µM | Potency [7] 7.56 µM

CC(C)=CC1CC(C)CCO1 (stereo not given)
inactive: Potency [1] | Potency [12] | Potency [2] | Potency [13] | outcome [14] | Potency [3] | Potency [4] | Potency [6] | Potency [7] | Potency [8] | Potency [15] | Potency [9]

CC(=O)Nc1ccc(O)cc1
inactive: Potency [1] | Potency [16] | Potency [2] | Potency [3] | Potency [4] | Potency [5] | Potency [6] | Potency [8] | Potency [9]

C/C=C/c1ccc(OC)c(OC)c1
inactive: Potency [1] | Potency [16] | Potency [12] | Potency [13] | outcome [14] | Potency [4] | Potency [6] | Potency [7] | Potency [15] | Potency [9]

CCN(CC)c1cccc(C)c1
inactive: Potency [1] | Potency [10] | Potency [17] | Potency [2] | Potency [13] | outcome [14] | Potency [3] | Potency [11] | activity change, positive = activation [18] 9.53% | Potency [4] | Potency [6] | Potency [8] | Potency [15] | Potency [9]

CCCCCCCCCCCCCc1ccccc1
inactive: Potency [1] | Potency [16] | Potency [12] | Potency [2] | outcome [14] | Potency [3] | Potency [4] | Potency [5] | Potency [6] | Potency [7] | Potency [8] | Potency [9]

CC(C)(c1cc(Br)c(O)c(Br)c1)c1cc(Br)c(O)c(Br)c1
active: Potency [13] 113 µM | Potency [3] 89.5 µM
54.3 µM (active) and inactive: Potency [11]
inactive: Potency [19] | Potency [20] | Potency [16] | Potency [10] | Potency [17] | Potency [12] | activity change, positive = activation [18] -21.4% and -40.7% and -13.4% | Potency [4] | Potency [5] | Potency [7] | Potency [8] | Potency [15]

Oc1c(Br)cc(Br)c2cccnc12
inactive: Potency [1] | Potency [10] | Potency [12] | Potency [3] | Potency [4] | Potency [6] | Potency [7] | Potency [9]
active: Potency [17] 29.8 µM | Potency [11] 18800 nM

O=C(O)CCCCCCC(=O)O
inactive: Potency [1] | Potency [16] | Potency [12] | Potency [2] | Potency [13] | outcome [14] | Potency [3] | Potency [4] | Potency [5] | Potency [7] | Potency [8] | Potency [15]

Cc1cccc(N(C)C)c1
inactive: Potency [19] | Potency [20] | Potency [16] | Potency [10] | Potency [17] | Potency [12] | Potency [2] | Potency [13] | outcome [14] | Potency [3] | Potency [11] | activity change, positive = activation [18] -0.051% | Potency [4] | Potency [5] | Potency [6] | Potency [7] | Potency [8] | Potency [15] | Potency [9]

CCOB(OCC)OCC
inactive: Potency [1] | Potency [12] | Potency [2] | Potency [13] | outcome [14] | Potency [3] | Potency [4] | Potency [6] | Potency [7] | Potency [8] | Potency [9]

Cc1c(C)n(Cc2ccccc2)c2ccc(C(=O)OCCN(C)C)cc12
active: Potency [20] 11.9 µM | Potency [17] 29.8 µM | Potency [13] 6.19 µM | Potency [7] 23.9 µM
inactive: Potency [19] | Potency [16] | Potency [10] | Potency [12] | Potency [2] | outcome [14] | Potency [11] | activity change, positive = activation [18] -7.81% [at 42.5 µM] | Potency [6] | Potency [9]
